Screens deposited in PubChem BioAssay by National Center for Advancing Translational Sciences (NCATS).
Tau ThT inhib = blocks human tau fibril formation measured by thioflavin T. P10636. recombinant tau K18 P301L, heparin-induced fibrillization, ThT fluorescence. Potency, µM (highest dose often 57.4 µM), for the others: at the highest dose activity, negative = inhibition, hits mostly inhibitors. hit rate 2.1% among 270,000; also: potency is read from the fitted curve at half-maximal effect; nearly all actives have a fitted effect of over 55% in size
Target sequence (P10636 561-689 P618L limits assumed): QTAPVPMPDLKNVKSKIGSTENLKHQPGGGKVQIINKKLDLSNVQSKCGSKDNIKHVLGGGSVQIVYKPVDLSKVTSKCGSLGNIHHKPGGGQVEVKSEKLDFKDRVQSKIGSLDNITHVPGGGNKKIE
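Tau K18 P301L fragment (15 uM unlabeled plus 0.24 uM Alexa 594-labeled) in 100 mM sodium acetate pH 7 with compound, fibrillization induced by 20 uM heparin for 6 hr at 37 C. Thioflavin T (30 uM) added, fluorescence read after 1 hr (ex 450, em 510 nm).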
G9a inh = inhibitors of human histone lysine methyltransferase G9a; G9a H3K9 monomethylation, AlphaScreen, 2 h; Potency, µM (highest dose often 102 µM), for the others: at the highest dose activity, negative = inhibition, actives largely listed as inhibitors; Q96KQ7; AID 504332; hit rate 8.8% among 350,000; also: potency is read from the fitted curve at half-maximal effect; nearly all actives have a fitted effect of over 75% in size
Target sequence (Q96KQ7 913-1193 limits assumed): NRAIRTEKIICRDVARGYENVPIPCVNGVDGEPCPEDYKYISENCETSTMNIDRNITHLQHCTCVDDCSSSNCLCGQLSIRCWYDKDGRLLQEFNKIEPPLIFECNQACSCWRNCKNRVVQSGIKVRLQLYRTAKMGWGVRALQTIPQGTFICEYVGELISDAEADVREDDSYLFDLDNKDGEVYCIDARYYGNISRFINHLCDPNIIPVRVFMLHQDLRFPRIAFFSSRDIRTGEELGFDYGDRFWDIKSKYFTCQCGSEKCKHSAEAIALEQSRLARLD
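G9a (20 nM) was preincubated 15 min with compound, then reacted 2 h at room temperature with 500 nM biotin-H3K9 peptide and 20 µM SAM. Monomethyl-H3K9 detected by AlphaScreen using anti-H3K9me1 antibody.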
Coupling enz = counter-screen for Giardia aldolase inhibitors: coupling enzyme system; activity change, negative = inhibition, % at 58.2 µM, hits read low; hit rate 0.67% among 290,000; AID 2472; coupling enzyme system counterscreen, AmpLite Red fluorescence; in the data active = activity change below about -30%
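Activity here indicates interference with the coupling reaction, not aldolase inhibition. Compounds at 57.5 uM final met coupling enzymes for 10 min at RT; substrate and AmpLite Red detection followed, with a 525/598 nm fluorescence read after 20 min.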
Tau fluor counter = counter-screen for tau fibril formation inhibitors | hit rate 0.93% among 280,000 | Potency, µM (highest dose often 57.7 µM), for inactives: at the top dose activity change, negative = decrease | AID 1463 | tau K18 P301L (four-repeat tau fragment) Alexa594 fluorescence, heparin fibrillization; also: potency is read from the fitted curve at half-maximal effect; nearly all actives have a fitted effect of over 55% in size
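Human K18 P301L tau (15 uM unlabeled plus 0.24 uM Alexa 594-labeled, final) in 100 mM sodium acetate pH 7 was mixed with compound and 20 uM heparin and incubated 6 hr at 37 C.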
Sfp PPTase inh = blocks B. subtilis Sfp PPTase activity | Q9F4F7 | Biochemical Sfp PPTase activity, qHTS | Potency, µM, for the others: largest response in the series, negative = inhibition, most hits filed as inhibitors | hit rate 3.5% among 310,000 | AID 1490;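 also: the enzyme is Sfp with the accession as filed and its product quenches rhodamine fluorescence; potency is read from the fitted curve at half-maximal effect; 0% = enzyme reaction without inhibitor and -100% = no enzyme wells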
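Reaction rates are the 30-min fluorescence difference (ex 525, em 598 nm) in wells containing 15 nM Sfp, 5 uM rhodamine-CoA and 12.5 uM BHQ-2-YbbR at pH 7.6 with 10 mM MgCl2.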
Tau fibril FP = inhibitors of human tau fibril formation | P10636 | K18 P301L tau heparin fibrillization, Alexa594 FP, 6 h | Potency, µM (highest dose often 57.7 µM), inactives show at the highest dose activity, negative = inhibition, hits mostly inhibitors | hit rate 0.39% among 280,000 | AID 1468; also: potency is read from the fitted curve at half-maximal effect; nearly all actives have a fitted effect of over 55% in size
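Human K18 P301L fragment (15 uM unlabeled plus 0.24 uM Alexa 594-labeled) in 100 mM sodium acetate pH 7 with compound, aggregation induced by 20 uM heparin for 6 hr at 37 C. ThT (30 uM) added for 1 hr, then Alexa 594 FP read.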
Active calls of the source: *; ? = inconclusive; . = no result given; [ ] = remark or other dose. The list is not random: actives were taken first. Their share in the collection is about 11%. Unless noted, calls follow the shape of the dose curve; as a rule, active = well fitted curve in the direction sought with a large enough effect; inconclusive = small, poorly fitted or top-dose-only effect, or another doubt; inactive = no such curve, though single readings can be large; an effect the other way counts as inactive or inconclusive. Unless noted, % is scaled to controls: 0 for no effect and ±100 for the full control effect.

SMILES	Tau ThT inhib	G9a inh	Coupling enz	Tau fluor counter	Sfp PPTase inh	Tau fibril FP
Cc1cccc(NS(=O)(=O)c2ccc3oc(=O)c4ncn(C)c4c3c2)c1C	2%	-12%[59 µM]	.	2%	.	5%
Clc1ccc(C2=Nn3c(nnc3-c3n[nH]c4c3CCC4)SC2)cc1Cl	?	11µM*	-3	4%	-16%	14%
Cc1ccc(/C=N/c2sc(Cc3ccccc3)c(C)c2C(N)=O)o1	?	45µM*	3	-8%	-13%	7%
CCOC(=O)c1c(-c2ccc(C)cc2)csc1NC(=O)CCN1CCOCC1	-5%	10µM*	0	-4%	?	2%
C=C(C)CNC(=S)Nc1cccc2cnccc12	4%	25%	-1	-4%	-5%	-2%
Cc1ccc2[nH]c3c(c2c1)CCN1C(=O)OC(C)(C)C31C (centres undefined)	-4%	9%	1	-6%	10%	10%
O=C(OCc1cc(=O)n2nc(C3CCCCC3)sc2n1)c1ccccc1Cl	?	2%[59 µM]	.	2%	.	-4%
COc1ccc2c(c1OC)C(=O)OC2Nc1nc(-c2ccc(-c3ccccc3)cc2)cs1 (centres undefined)	0%	40µM*	16	-1%	?	0%
COc1ccc(C2=NOC3(CC(=O)N(c4ccc(F)cc4)C3=O)C2)cc1 (centres undefined)	-10%	50µM*	-2	-16%	1%	-2%
Cc1[nH]c(C(=O)O)c(C)c1C(=O)OC(C)C	-5%	-22%	0	5%	3%	1%
COc1ccc(NS(=O)(=O)c2cc(C(=O)N3CCN(C/C=C/c4ccccc4)CC3)ccc2C)cc1	.	14µM*	.	.	.	.
CCN1C(C(=O)c2ccccc2)=C(Nc2ccccc2C)c2ccccc2S1(=O)=O	-4%	10µM*	4	-13%	2%	-9%
O=C(c1csnn1)N1CCC2(CCCN(c3ccccn3)C2)CC1	.	-1%[12.7 µM]	-1	.	13%	.
CC1(C)CC(=O)C(C(C2=C(O)CC(C)(C)CC2=O)c2ccco2)C(=O)C1 (centres undefined)	?	35µM*	.	-24%	?	?
CCN(CC)c1ccc(/C=N/NC(=O)c2cccc(S(=O)(=O)Nc3ccccc3OC)c2)c(O)c1	-13%	16%[59 µM]	-2	7.9µM*[quencher]	20%	?
CCCCCOc1ccccc1CN1C(=O)C(=O)c2cc(C)ccc21	?	8.9µM*	.	-18%	.	-2%
CCOC(=O)C1OC1C(=O)NC(CC(C)C)C(=O)NCCC(C)C (centres undefined)	-6%	32%[59 µM]	.	-1%	14%	2%
O=C(Nc1ccccc1F)Nc1ccccc1F	1%	9%	0	-4%	21%	-2%
CCn1c(SCC(=O)NCc2cccs2)nnc1-c1cccs1	0%	-16%[59 µM]	2	4%	7%	0%
COc1ccccc1/C=C(/C(=O)OCC(=O)Nc1ccc(N(C)C)cc1)c1ccccc1	?	10µM*	0	?	-5%	5%
Cc1nc2cc(N3CCOCC3)c(NC(=O)C3CC3)cc2c(=O)n1Cc1ccccc1	-2%	50µM*	-2	2%	-3%	2%
CCCCCCCC(=O)NNC(=O)Cc1ccccc1	4%	0%[0.0925 µM]	8	5%	1%	4%
Cc1cccc(NC(=O)N2CCc3ccccc3C2)c1C	.	-5%	-3	.	6%	.
Cc1ccc(C(=O)NC(=S)NCC2CCCO2)cc1Br (centres undefined)	-6%	45µM*	4	-9%	-1%	-3%
CC(C)(C)OC(=O)NCc1ccc(NC(=O)c2nc[nH]c2C(=O)N[C@@H](Cc2ccccc2)C(=O)OCc2ccccc2)cc1	5%	5%[59 µM]	-4	?	12%	10µM*
CCOc1ccc(NC(=O)Cn2ccn3nc(-c4ccc(OC)c(OC)c4)cc3c2=O)cc1	-2%	6%[59 µM]	.	10%	.	5%
